Assay outcomes (PubChem)
Only some compounds are listed: those with a hit (about 2.4% of all), similar ones and a draw of the others.
D2 ag-1 – activates the human D2 dopamine receptor; P14416; DiscoveRx PathHunter D2 beta-arrestin, luminescence, 90 min; 100% = 57 uM dopamine signal; 360,000 tested, 0.084% active; activation, % (concentration not given with the values); in the data active = activation above about 40%; inconclusive = between about 15% and that limit
Target sequence (P14416 whole entry, looked up): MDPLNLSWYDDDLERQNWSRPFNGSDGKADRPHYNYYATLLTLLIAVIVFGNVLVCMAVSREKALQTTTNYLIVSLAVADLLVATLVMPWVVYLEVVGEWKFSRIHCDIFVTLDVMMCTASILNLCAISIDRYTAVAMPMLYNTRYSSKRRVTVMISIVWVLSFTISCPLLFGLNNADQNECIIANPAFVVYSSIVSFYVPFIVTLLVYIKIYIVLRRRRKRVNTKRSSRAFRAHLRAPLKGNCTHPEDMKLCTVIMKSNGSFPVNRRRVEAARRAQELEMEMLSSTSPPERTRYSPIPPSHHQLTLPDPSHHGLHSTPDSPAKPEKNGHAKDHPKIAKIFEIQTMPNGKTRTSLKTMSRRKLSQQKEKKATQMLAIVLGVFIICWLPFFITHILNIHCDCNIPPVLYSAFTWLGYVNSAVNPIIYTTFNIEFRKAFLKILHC
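Agonist mode: compounds alone added to overnight-plated D2 PathHunter cells for 90 min at 37 C, with 57 uM final dopamine (EC100) defining full response. Beta-arrestin recruitment detected by chemiluminescent reagent, read after 1 h at ambient temperature.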
D2 antagonist – antagonists of human D2 dopamine receptor. HEK293 TREx D2 cells, calcium flux, dopamine EC80. P14416. inhibition, % at 10 µM. AID 485344. 340,000 tested, 2% active; in the data active = inhibition above about 30%; inactive = below that, where a call was filed
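Tetracycline-induced HEK293 TREx cells expressing D2 receptor forced-coupled to calcium signalling, loaded with no-wash calcium dye. Compounds added and calcium flux read 180 s, then dopamine added at EC80 and read a further 180 s.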
D2 PAM-1 – D2 dopamine receptor (human) potentiation; P14416; HEK293 T-REx D2, calcium flux, EC20 dopamine potentiation; potentiation, % at 10 µM; 340,000 tested, 0.34% active;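 active = potentiation over 3 SD above the plate norm, cut at about 30% in these data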
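Cells plated with tetracycline inducer and held overnight at 30 C; calcium dye loaded 30–90 min at room temperature; baseline taken, compound added and read 180 s; EC20 dopamine then added and read 180 s.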
D2 PAM-2 – positive allosteric modulators of human D2 dopamine receptor; P14416; DiscoveRx D2 beta-arrestin cells, luminescence, 90 min; 100% = 57 uM dopamine signal; potentiation, % (concentration not given with the values); 360,000 tested, 0.23% active; AID 624464; in the data active = potentiation above about 50%; inconclusive = mostly about 30% to 49%
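D2 cells co-treated with compound plus 50 nM dopamine (EC20) for 90 min at 37 deg C to detect potentiation. Beta-arrestin recruitment was read as enzyme-fragment luminescence after 1 h at ambient temperature. Full response was set by 57 uM dopamine.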
D2 ag-2 – agonists of human D2 dopamine receptor; P14416; HEK293 T-REx D2 cells, calcium flux agonist mode; activation, % at 2 µM; 340,000 tested, 0.53% active; AID 485358;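 active = activation over 3 SD above normal in the single-dose calcium agonist read, cut at about 30% in these data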
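Tetracycline-induced HEK293 T-REx cells with force-coupled D2 receptor, plated overnight at 30 C, loaded with no-wash calcium dye. After a 10 s baseline, compound was pin-added and calcium flux read kinetically for 180 s; calcium rises flagged agonists.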
Large screens that a line does not name were inactive.

Cn1c(=O)cc(OCCCC(=O)NCCN2CCN(c3ccccc3F)CC2)c2ccccc21	D2 antagonist 36, D2 ag-2 32
Cc1cc(C)nc(SCc2cn3ccccc3n2)n1	D2 antagonist 38
Cn1cc(S(=O)(=O)N2CCOCC2)cc1C(=O)Nc1ccc(Cl)c(C(F)(F)F)c1	none (no result: D2 ag-1, D2 antagonist, D2 PAM-2)
CC1CCN(CCOc2ccc(OCc3ccccc3)cc2)CC1	D2 antagonist 31
O=C(CN1CCC(O)(c2ccccc2F)CC1)NCCc1c[nH]c2ccccc12	D2 antagonist 86.0
O=C(Nc1ccccc1)C(=O)Nc1ccc2c(c1)N(C(=O)C1CC1)CCC2	D2 antagonist 35
CC(=O)Nc1ccc(NC(=O)CSc2nnc(NC(=O)Cc3ccc(F)cc3)s2)cc1	D2 antagonist 34
Cc1cc(C)cc(NC(=O)C2CCCN(c3ncccn3)C2)c1 (stereo unspecified)	D2 antagonist 50
Cc1oc(-c2cccc(Cl)c2)nc1CN1CCC(C(=O)NCCCN2CCN(c3cccc(Cl)c3)CC2)CC1	none (no result: D2 ag-1, D2 antagonist, D2 PAM-2, D2 ag-2)
Cc1ccc(NC(=O)C2CCCN(c3ncccn3)C2)cc1F (stereo unspecified)	none
CC(C)(C)OC(=O)N1CCC(c2c(C(=O)O)cnn2-c2ccccc2Cl)CC1	none
O=C(c1cccc(F)c1F)N1CCCc2ccccc21	none
O=C(c1ccc2ncsc2c1)N1CCCCC1	none
CCOc1cccc(N2C(=O)CC(NNC(=O)c3ccc(Br)o3)C2=O)c1 (stereo unspecified)	D2 antagonist 38.1
C/C(=N\OCc1cccc(C(=O)O)c1)c1ccc(Cl)cc1	D2 antagonist 56
CSc1nc(NCc2ccco2)c2ccccc2n1	D2 antagonist 31
O=C(NCCn1cc(SCc2ccccc2Cl)c2ccccc21)c1cccs1	none (no result: D2 ag-1, D2 antagonist, D2 PAM-2)
COc1cc(-c2nc3ccccn3c2/N=C/c2cc(OC)c(OC)c(OC)c2)ccc1O	D2 PAM-2 52 (no result: D2 antagonist, D2 PAM-1, D2 ag-2)
Cc1[nH]c2ccccc2c1C(=O)CN1CCN(C/C=C/c2ccccc2)CC1	D2 antagonist 80
C/C(=N\NC(=O)c1cccnc1)c1cc(C)oc1C	D2 antagonist 33.5
CCOc1cc(N2CCOCC2)c(OCC)cc1NC(=O)CSc1cccc[n+]1[O-]	D2 PAM-2 56.8 (no result: D2 antagonist, D2 PAM-1, D2 ag-2)
O=C(NCCc1csc2nc(-c3cccc(F)c3)nn12)c1ccc(Br)o1	none (no result: D2 ag-1, D2 antagonist, D2 PAM-2)
NC(=O)c1nn(CC(=O)Nc2cccc(S(=O)(=O)N3CCCC3)c2)c(=O)c2ccccc12	D2 antagonist 44
CC(Oc1ccccc1)C(=O)NC1CCN(Cc2ccccc2)CC1 (stereo unspecified)	D2 antagonist 42
COc1cccc(CN2C(=O)c3ccccc3Sc3ccc(C(=O)NCCc4ccc(Cl)cc4)cc32)c1	none (no result: D2 ag-1, D2 antagonist, D2 PAM-2)
CC(C)CN=C(NS(=O)(=O)c1ccccc1)C(Cl)(Cl)Cl	D2 PAM-2 77
CN1CCN(C(=O)c2c(O)c3cccc4c3n(c2=O)CC4)CC1	none
Cc1ccc(CSc2cn(CC(=O)N3CCCCCC3)c3ccccc23)cc1	none (no result: D2 ag-1, D2 antagonist, D2 PAM-2)
Nc1nc(CN2CCN(C(=O)c3ccco3)CC2)nc(Nc2cccc(Cl)c2)n1	D2 ag-1 inconclusive, D2 ag-2 38.2
Cc1cc(NC(=O)CCC(=O)N(Cc2ccccc2)C2(C(=O)NC3CCCCC3)CCCC2)no1	D2 antagonist 44
Cc1ccc([N+](=O)[O-])cc1NC(=O)C1CCCC1	none
O=C(Cn1cc(SCc2ccccc2F)c2ccccc21)N1CCCCCC1	none (no result: D2 ag-1, D2 antagonist, D2 PAM-2)
Cc1ccc(N2C(=O)C(Cl)=C(Nc3c(C)n(C)n(-c4ccccc4)c3=O)C2=O)cc1	D2 antagonist 32.3
Cc1ccc(/C=N/NC(=O)CSc2nnc(-c3ccc(Cl)cc3)n2-c2ccccc2)o1	D2 ag-1 inconclusive, D2 PAM-2 87.6
COc1ccc(C2=Nc3ccc(C)cc3C(c3ccccc3)N2CC(=O)NN)cc1 (stereo unspecified)	D2 antagonist 107.7
CN(CCCNC(=O)CCCOc1cc(=O)n(C)c2ccccc12)Cc1ccccc1	none
COc1ccc(CC(=O)NCc2nc3cccnc3n2Cc2ccc(C)cc2)cc1OC	none (no result: D2 ag-1, D2 antagonist, D2 PAM-2)
CCc1noc(C)c1C(=O)NNC(=O)c1nn(C)c(=O)c2ccccc12	D2 antagonist 57
CNC(=O)CSc1nnc(NC(=O)Nc2ccccc2)s1	none (no result: D2 ag-1, D2 antagonist, D2 PAM-2)
C/C=C(/C)C(=O)Nc1cccc(C2=NOC3(C2)C[C@@H](C(N)=O)N(C(=O)CC(c2ccccc2)c2ccccc2)C3)c1 (stereo partly specified)	D2 antagonist 32, D2 PAM-1 37
COC(=O)c1ccc(NC(=O)CSCc2ccccc2)cc1	none
Cn1c(SCC(=O)Nc2ccc(Cl)cc2F)nnc1-c1ccco1	D2 antagonist 40
Cc1ccc(NC(=O)N2CCC(CN3CCCCCC3)CC2)c(Cl)c1	none (no result: D2 ag-1, D2 antagonist, D2 PAM-2, D2 ag-2)
Cc1cc(Nc2cccc(Cl)c2)nc2ccc(NC(=O)COc3ccc(Cl)cc3)cc12	none (no result: D2 ag-1, D2 antagonist, D2 PAM-2)
Cc1ccccc1NC1=C(C(=O)c2ccccc2)N(C)S(=O)(=O)c2ccccc21	none
CCOC(=O)C1=C(CS(=O)(=O)c2ccccc2)NC(=O)NC1c1ccccc1OCC (stereo unspecified)	D2 antagonist 36
CC(=O)Nc1ccc(S(=O)(=O)N2CCC3(CC2)CC(=O)c2ccccc2O3)cc1	none
CN(C)S(=O)(=O)c1cccc(C(=O)Nc2ccccc2)c1	D2 antagonist 47
Cc1ccc(S(=O)(=O)c2nnn3c2nc(N2CCN(c4ccc(F)cc4)CC2)c2cc(Cl)ccc23)cc1C	none (no result: D2 ag-1, D2 antagonist, D2 PAM-1, D2 PAM-2)
CCOC(=O)c1c(C)n(C)c2ccc(OC)c(NC(=O)CN3CCSCC3)c12	none
O=C(NCCS(=O)(=O)N1CCCCCC1)c1ccc(F)cc1	none
CCc1ccccc1NC(=O)C(=O)NCC(c1cccnc1)N1CCc2ccccc21 (stereo unspecified)	none (no result: D2 ag-1, D2 antagonist, D2 PAM-2)
Cc1ccccc1Cn1cc(S(=O)(=O)c2ccc(F)cc2)c(=O)c2cc3c(cc21)OCO3	none (no result: D2 ag-1, D2 antagonist, D2 PAM-2)
O=C(Nc1cccc(C(F)(F)F)c1)c1cc2ncc(Br)cn2n1	D2 antagonist 52.9
CCOc1ccccc1CNC(=O)C1CCN(Cc2cc3ccccc3n2Cc2ccccc2)CC1	none (no result: D2 ag-1, D2 antagonist, D2 PAM-2)
Cc1cc(Br)ccc1OCCOCCN1CCCC1	D2 antagonist 43
CN(C)C(=O)c1c(NC(=O)c2ccco2)sc2c1CCCCC2	D2 antagonist 34.9, D2 PAM-1 33.6
O=C(O)CNC(=O)c1ccc(NC(=O)/C(=C/c2ccccc2)NC(=O)c2ccco2)cc1	none
CCCCNC(=O)C1CCC(CNS(=O)(=O)c2ccc(Cl)cc2)CC1 (stereo unspecified)	none (no result: D2 ag-1, D2 antagonist, D2 PAM-2)
